Sampled rows, rich in hits. Any-hit rate of the full collection: about 7.9%.
MARV entry inh – inhibitors of Marburg virus binding or cell entry; Potency, µM (titrated, usually from 37.8 µM), for the others: top-dose activity change, negative = inhibition, hits mostly inhibitors; Marburg virus pseudotyped entry inhibition, cell reporter; 1.8% of 300,000 active; calls by dose curve; tested in HEK293 cells; further: potency means the concentration at half of the fitted maximal effect
HCMV inh – blocks human cytomegalovirus replication | 4.5% of 410,000 active | activity change, negative = inhibition, % at 57.5 µM | HFF cells, HCMV-luciferase reporter, 72 h; hits give low values; in the data active means activity change below about -60%; inconclusive means no clear call, values can overlap the other calls; inactive means above about -39%
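HFF cells seeded 16 h at 37C, treated with compounds, infected with luciferase-reporter HCMV at MOI 1 PFU/cell; luciferase read at 72 h post infection, normalized to buffer-only and Salinomycin controls.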
HCV inhibitor – HCV inhibition. Potency, µM (highest dose often 41.8 µM), for inactives: top-dose activity change, negative = inhibition, most hits filed as inhibitors. Huh7.5.1 HCVcc-Cre infection, luciferase reporter, 44 h. AID 651820. 3.4% of 340,000 active; active means well fitted inhibition curve with a large enough effect; inconclusive means small, poorly fitted or top-dose-only effect, or another doubt; inactive means no such curve, though single readings can be large or run the other way; further: potency means the concentration at half of the fitted maximal effect
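1,000 cells/well; 4 h culture; + compound; + HCVcc-Cre (~0.5 moi); 44 h; luciferase substrate, RT 15 min; read 15 sec.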
FMDV inh – foot and mouth disease virus antiviral activity | FMDV antiviral cell-based qHTS | Potency, µM (series often up to 57.9 µM), for the others: at the highest dose activity change, negative = inhibition, usual class: inhibitors | 1.2% of 410,000 active | AID 1159524; calls by dose curve; tested in HEK293T cells; further: read-out not given here; potency means the concentration at half of the fitted maximal effect; nearly all actives have a fitted effect of over 45% in size
Lassa entry inh – Lassa virus entry inhibition; 1.2% of 300,000 active; Potency, µM (highest dose often 37.9 µM), without a hit: at the highest dose activity change, negative = inhibition, usual class: inhibitors; Lassa virus pseudotype entry inhibition, cell reporter; calls by dose curve; tested in HEK293 cells; further: potency means the concentration at half of the fitted maximal effect; nearly all actives have a fitted effect of over 50% in size
Numbers without * were called inactive; ? = inconclusive; / = not tested or not shown; ! = not active in a repeat; [ ] = remark or other dose. On the % scale 0 is the no-effect control and ±100 the full control effect.

SMILES	MARV entry inh	HCMV inh	HCV inhibitor	FMDV inh	Lassa entry inh
O=C(Nc1ccc(Oc2cccnc2)nc1)c1ccc(C(F)(F)F)cc1	5.62µM*	-71.7*	2.24µM*	?	-13.3%[46.1 µM]
O=C(Nc1cccc(F)c1)NC1(C(=O)N2CCC(O)CC2)CCCCC1	?	-99.0*	6.4%	12.6%	?
CS(=O)(=O)c1cccc(-c2nnc(NC(=O)c3ccc(S(=O)(=O)N4CCCC4)cc3)o2)c1	2.7%	-23.8	21.8%	-7.6%	-8.1%
CCOC(=O)c1sc(NC(=O)c2ccncc2)c(C#N)c1C	?	-68.4*	?	?	16.7%
OC[C@@H]1CN(Cc2cccc3ccccc23)C[C@H](n2cnc3c(NCc4ccco4)ncnc32)O1	/	-6.3	/	-16.8%	/
Cc1ccc(C(=O)CSc2nc3ccccc3o2)cc1	14.3%	-60.8*	-26.1%	/	34.8%
C=CC(C1=CC(=O)C(OC)=CC1=O)c1ccccc1 (centres undefined)	/	/	/	25.0%	/
Nc1nn(-c2ccccc2)c(N)c1N=Nc1ccccc1	?	170.8	?	-12.7%	?
COC(=O)C1=C(C)NC(=O)/C1=C\c1cc(C)n(-c2c(C)cccc2C)c1C	11.6µM*	-61.5*	?	/	?
COc1cc(/C=C(/C)[N+](=O)[O-])ccc1OCc1ccccc1Cl	6.51µM*	/	?	22.4µM*	?
O=C1C(c2ccnc3ccccc23)=C(O)c2ccccc21	?	-27.0	-17.6%	-81.8%	2.82µM*
O=C(O)c1ccc2c(c1)N(Cc1cccc(F)c1)C(=O)CS2	/	-99.5*	13.6%	-11.7%	/
OC1CCCN(CC(O)COc2ccc(-c3ccccc3)cc2)C1 (centres undefined)	?	-0.9	?	10.9%	14.4%[46.1 µM]
COc1cc(/C=N\Nc2nc3ccccc3[nH]2)cc(OC)c1OC	12.6µM*	50.0	?	-18.3%	-6.9%
COc1ccc(CCNC(=O)c2c(C)nn(CC(C)C)c2Cl)cc1	-8.7%	-11.7	-24.6%	1.1%	2.24µM*
NS(=O)(=O)c1nn2cc(-c3ccccc3)nc2s1	/	/	/	9.0%	/
O=C(NCc1ccco1)c1ccc(Cl)c(S(=O)(=O)N2CCc3ccccc32)c1	?	-81.8*	?	?	?
CCOC(=O)[C@]12Cc3c(cc(OC)c(OC)c3OC)[C@H]1N(CCC(=O)OC)C(=O)c1cc(OC)ccc12	/	-105.2*	/	28.2µM*	/
COc1cccc(-c2cncnc2NCc2ccc(OC)cc2OC)c1	/	/	/	-28.5%	/
O=C1/C(=C/c2ccc([N+](=O)[O-])cc2)C=C(c2ccccc2)N1c1ccc(O)cc1	-29.3%	-82.8*	?	?	?
Cc1nnc(SCC(=O)NC2CCCCC2)n1-c1ccccc1	/	-37.4	/	-9.4%	/
CCC(=O)Nc1ccc(S(=O)(=O)N2CCc3ccccc32)cc1	/	-22.7	-15.0%	?	/
COc1ccc2[nH]cc(CCNc3nc(-c4c(C)noc4C)nc4ccccc34)c2c1	/	/	/	-16.2%	/
COc1ccccc1Nc1nnc(SCC(=O)Nc2nc(-c3ccc(F)cc3)cs2)s1	/	-88.2*	-27.3%	-1.9%	/
Cc1nn(Cc2ccccc2Cl)c(C)c1C(=O)NCC(c1cccs1)N1CCOCC1 (centres undefined)	11.0%	-10.8	8.8%	-4.8%	10.0%
SMILES	MARV entry inh	HCMV inh	HCV inhibitor	FMDV inh	Lassa entry inh
COc1ccc(N(C)C(=O)c2oc(=O)c3ccccc3c2-c2ccc(C)cc2)c(OC)c1	-29.8%[46.1 µM]	-11.3	10µM*	?	?
CCc1cc2c(SCC(=O)N3CC(=O)Nc4ccccc43)ncnc2s1	14.8%	-60.1*	-24.6%	-24.4%	-5.0%
Cc1cc(NCc2ccccn2)n2c(nc3ccccc32)c1C#N	/	-19.1	11.4%	-23.9%	/
Cn1c(=O)c2[nH]c(CCCCCCCc3nc4ccccc4[nH]3)nc2n(C)c1=O	?	-67.1*	8.91µM*	15.8µM*	-37.9%
Cc1ccc(C)c(OCC(=O)O/N=C(\N)c2ccccn2)c1	?	35.3	-16.9%	51.4%	?
Oc1ccc(Br)cc1-c1cc(-c2ccccc2)n[nH]1	-25.2%	99.6	?	3.7%	-10.6%

Source: PubChem BioAssay
